Shown are actives, neighbours in structure and some others; about 0.33% of the full set was active somewhere.
FXIa single inh = blocks human coagulation factor XIa activity; P03951; purified human FXIa, fluorogenic AMC substrate cleavage; inhibition, % at 10 µM; hit rate 0.3% among 33,000;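 active = inhibition above 40% in the primary screen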;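 also: 0% = enzyme without compound and 100% = blank wells lacking enzyme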
Target sequence (P03951 19-387 limits assumed): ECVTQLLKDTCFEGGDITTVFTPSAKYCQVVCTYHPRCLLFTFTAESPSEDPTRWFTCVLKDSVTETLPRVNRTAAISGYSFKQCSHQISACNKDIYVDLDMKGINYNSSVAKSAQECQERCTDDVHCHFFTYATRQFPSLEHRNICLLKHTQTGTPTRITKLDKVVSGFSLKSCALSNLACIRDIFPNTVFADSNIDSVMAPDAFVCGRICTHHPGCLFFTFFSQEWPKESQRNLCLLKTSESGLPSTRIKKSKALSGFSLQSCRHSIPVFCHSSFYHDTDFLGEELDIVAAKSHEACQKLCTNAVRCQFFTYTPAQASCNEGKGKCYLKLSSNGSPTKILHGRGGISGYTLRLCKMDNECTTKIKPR
Target sequence (P03951 388-625 limits assumed): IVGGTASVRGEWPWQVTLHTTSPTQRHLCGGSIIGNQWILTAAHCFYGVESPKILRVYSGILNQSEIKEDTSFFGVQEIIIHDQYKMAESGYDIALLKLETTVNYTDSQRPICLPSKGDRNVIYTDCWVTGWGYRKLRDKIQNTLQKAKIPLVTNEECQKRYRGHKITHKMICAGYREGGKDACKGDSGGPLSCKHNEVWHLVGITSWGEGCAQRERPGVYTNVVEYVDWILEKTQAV
FXIIa single = blocks human coagulation factor XIIa activity; hit rate 0.2% among 33,000; P00748; purified human FXIIa, AMC substrate fluorescence, 2 h; AID 701; inhibition, % at 10 µM; in the data active = inhibition above about 30%;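 also: 0% = enzyme with vehicle only and 100% = no enzyme blank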
* = called active by the depositor.

SMILES | FXIa single inh | FXIIa single
CCCCc1c(O)nc(SCC(=O)NC(C)(C)C)n(-c2ccccc2C)c1=O | -2.0 | 3.0
COc1ccc(-c2nn(C)c(=O)c3ccccc23)cc1NC(=O)Cn1nc(-c2ccccc2)c2ccccc2c1=O | -5.1 | 0.7
O=C(NCc1cccnc1)C1CC(=O)N(CCc2ccccc2)C1 (stereo unspecified) | -12.5 | -31.7
Cc1c(NC(=O)c2cc3ccccc3o2)c(=O)n(-c2ccccc2)n1C | 57.4* | 7.2
CC1CCCC(NC(=O)CSc2nnnn2C)C1C (stereo unspecified) | -1.5 | 5.6
O=C(CCCN1C(=O)c2ccccc2C1=O)NCC1CCCO1 (stereo unspecified) | 44.1* | -11.1
CCn1nc(CC(=O)Nc2nnc(CC(=O)N3CCOCC3)s2)c2ccccc2c1=O | -5.2 | 4.8
C=C(C)C(=O)OC1(C(F)(F)F)Oc2cc(C)ccc2NC1=O (stereo unspecified) | 10.9 | 2.3
O=C(O)c1cn(-c2ccccc2)nc1-c1cccnc1 | 2.0 | -0.9
O=S(=O)(Nc1cccc2nsnc12)c1ccccc1 | 48.0* | 8.3
CCOc1cc(S(=O)(=O)N(Cc2ccccc2)Cc2ccccc2)c(OCC)cc1-n1cnnn1 | 44.7* | 2.4
Cc1nc2ccccc2c(=O)n1NC(=O)Cc1ccccc1 | -0.5 | 4.3
CCOC(=O)c1sc(NC(=O)CSc2n[nH]c(-c3ccc(Cl)cc3Cl)n2)c(C#N)c1C | 2.0 | 3.6
Cc1ccc(NC(=O)C2(S(=O)(=O)c3ccc(C)cc3)CC2)cc1 | 0.3 | 30.1*
Cc1ccc(NC(=O)CCn2cccc2)cc1C | -5.1 | 5.7
CCOC(=O)N1CCC2(CC1)C(C#N)=C(N)OC1=C2C(=O)CC(C)C1 (stereo unspecified) | 2.4 | 8.9
O=C1[O][Bi][O]c2ccccc21 | -16.0 | -12.6
COc1ccc(OCC(=O)Nc2cc(-c3nn(C)c(=O)c4ccccc34)ccc2OC)cc1 | 42.0* | 10.9
CCN1CC2=C(OC(N)=C(C#N)C2c2cccs2)/C(=C\c2cccs2)C1 (stereo unspecified) | 8.4 | 8.6
O=C(c1ccccc1)N1CCN(C(=O)c2ccccc2)CC1 | -0.6 | 3.2
CCc1cc(=O)oc2c(C)c(OCC(=O)N3CCCc4ccccc43)ccc12 | 12.3 | 4.1
CCOC(=O)c1[nH]c2ccc(Cl)cc2c1-c1ccccc1 | 30.3 | -15.3
O=C(c1ccc(F)cc1)N1CCN(C(=O)c2cccnc2)CC1 | 49.8* | 10.2
CCOC(=O)C1=C(O)/C(=C\c2ccc(CNC(=O)C(=O)Nc3ccc(C)c(C)c3)o2)N=C1C | 0.7 | 13.1
CCOC(=O)N=S(=O)(Oc1ccc([N+](=O)[O-])cc1)c1ccccc1 (stereo unspecified) | 43.5* | 6.3
SMILES | FXIa single inh | FXIIa single
CCOc1ccc(NC(=O)CN2CCN(CC(=O)Nc3ccc(Cl)c(C(F)(F)F)c3)CC2)cc1 | -6.5 | 6.8
Cc1c(NC(=O)c2cc(C3CC3)on2)c(=O)n(-c2ccccc2)n1C | 2.5 | 4.5
O=C(C1CCCCC1)N1CCCC(c2nc3c(nnn3Cc3ccccc3)c(=O)[nH]2)C1 (stereo unspecified) | -0.3 | -12.7
CCn1nc(CC(=O)Nc2nnc(CC(=O)N3CCCC3)s2)c2ccccc2c1=O | 65.7* | -15.1
O=C(Oc1ccc(OC(=O)N2CCOCC2)cc1)c1ccccc1 | 6.2 | 1.1
O=C(Oc1nsnc1N1CCOCC1)c1ccccc1 | 65.8* | 62.6*
O=C(c1cn(-c2ccccc2)nc1-c1ccncc1)n1nnc2ccccc21 | 96.3* | 88.8*
Cc1ccc(Cn2ccc(=O)c(OCc3c(Cl)cccc3Cl)c2C)cc1 | -1.3 | -1.2
CN(C)CCCn1c(-c2ccccc2)nc(=S)c2c1CCCC2 | -13.2 | 8.2
O=S(=O)(Nc1ccc(S(=O)(=O)Nc2cccc3ccccc23)cc1)c1ccccc1 | -3.9 | 5.5
Cn1nnnc1SCC(=O)N(C1CCCCC1)C1CCCCC1 | 105.5* | -14.3
O=S(=O)(c1ccc(Oc2ccc(Cl)cc2)c(S(=O)(=O)N2CCCCC2)c1)N1CCCCC1 | 4.4 | 7.4
CC(C)Cn1c(SCC(=O)NCc2ccc(Cl)cc2)nnc1-c1cccc(S(=O)(=O)N2CCOCC2)c1 | 6.6 | 6.5
O=C(c1ccccc1)N1CCCC(c2nc3c(nnn3Cc3ccccc3)c(=O)[nH]2)C1 (stereo unspecified) | -2.1 | 36.9*
CC1(C)c2ssc(=S)c2-c2ccccc2N1C(=O)c1ccco1 | 3.9 | 33.9*
O=c1nc(-c2ccccc2)c2cc(Cl)ccc2[nH]1 | 103.4* | -16.2
COc1ccc(S(=O)(=O)N2CCC(C(=O)NC3CC3)CC2)cc1Cl | -1.3 | -0.8
CC1=CC(=O)C(C(C)C)=C/C1=N/OC(=O)c1cccc([N+](=O)[O-])c1 | 6.9 | -2.3
CCc1c(O)nc(SCC(=O)NC(C)(C)C)n(-c2ccccc2)c1=O | 43.2* | 1.3
CCOc1cc(S(=O)(=O)NCc2ccccc2)c(OCC)cc1-n1cnnn1 | -1.8 | 5.2
Cc1ccc(S(=O)(=O)NC2(C(=O)O)CCCCC2)cc1 | -2.9 | 16.0
Cc1cc(NC(=O)c2cccc(F)c2)ncc1NC(=O)c1ccco1 | -1.9 | 4.6
COc1ccc(S(=O)(=O)N2CCC(C(=O)N3CCc4ccccc4C3)CC2)cc1Cl | 61.4* | 7.0
CC(c1ccccc1)n1cc(C(=O)NCc2ccccn2)nn1 (stereo unspecified) | 4.2 | 7.5
Cc1ccc(S(=O)(=O)/C(C#N)=C/c2c(N3CCC(C(N)=O)CC3)nc3ccccn3c2=O)cc1 | -1.6 | 13.0
SMILES | FXIa single inh | FXIIa single
O=C1c2ccccc2C(=O)N1CC1CCCO1 (stereo unspecified) | 2.0 | 10.9
CCCC(=O)N(CCN(C(=O)CCC)c1ccccc1)c1ccccc1 | -1.0 | 3.7
COC(=O)/C(=C(/F)Sc1cc(C)c(O)c(C)c1)C(F)(F)F | -7.9 | 11.8
Cc1ccc2c(c1)-c1c(ssc1=S)C(C)(C)N2C(=O)c1ccco1 | 7.1 | 8.2
Cc1ccccc1OCCCn1c(=O)sc2ccccc21 | 1.9 | 4.0
Cc1cc(/C=C(\C#N)C(=O)NCc2cccs2)c(C)n1-c1ccccc1F | -0.2 | 1.8
CCC(CC)c1nnc(NC(=O)c2c(C)nn(Cc3ccccc3Cl)c2C)s1 | -0.9 | 3.1
CCOC(=O)c1[nH]c2ccc(OC)cc2c1NC(=O)CN1CCc2ccccc2C1 | -6.1 | 0.5
CCOC(=O)COc1ccc(S(=O)(=O)Nc2ccc(C)cc2)cc1 | 2.0 | 11.2
COC(=O)c1ccc(OCC(=O)c2ccccc2OC)cc1 | -12.1 | 3.2
COc1cc(OC)cc(-c2nc3ccccc3c(=O)o2)c1 | -4.2 | 15.4
COc1ccc(-c2nc(CSCC(=O)NCCC3=CCCCC3)c(C)o2)cc1OC | 15.9 | -19.6
CN(CC(=O)O/N=C(\N)c1ccc([N+](=O)[O-])cc1)S(=O)(=O)c1ccccc1 | 32.8 | -12.8
CC1=CC(=NOC(=O)c2cccc([N+](=O)[O-])c2)C=C(C)C1=O | 7.9 | 51.2*
OCCCn1c(-c2ccccc2)nc(=S)c2c1CCCC2 | 42.9* | 7.3
Cc1ccc(NC(=O)CCn2cccc2)cc1 | 44.4* | 3.5
COC(=O)c1[nH]c2ccc(Br)cc2c1NC(=O)CN1CCCc2ccccc21 | 44.7* | 3.4
O=C(O)CN(CC(=O)O)CC(=O)O | 2.2 | 7.4
COc1cccc(-c2nc3ccccc3c(=O)o2)c1 | -2.0 | 30.1*
Cc1ccc(NS(=O)(=O)c2ccc(OCC(=O)N3CCOCC3)cc2)cc1 | 99.4* | 8.1
O=C(NCc1ccccn1)c1cn(CCc2ccccc2)nn1 | 3.1 | 31.0*
O=C(CCC(=O)c1cccs1)Nc1ccc(F)c(F)c1F | -5.8 | 5.9
CCCCNS(=O)(=O)c1ccc(NS(=O)(=O)c2c(C)cc(C)cc2C)cc1 | -1.2 | 7.8
